Experimental findings from PubChem BioAssay (EPA / NIEHS) are described below.

Test [1] can be described thus: APR_HepG2_CellCycleArrest_24hr: Apredica 24-hour HepG2 Assay for Cell Cycle Arrest (AID 2282905).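 Note: cell cycle arrest scored as ratio of 2N to 4N nuclear DNA content.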 Particulars: imaging, actives raise or lower the signal. Put shortly:
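Cell cycle arrest is scored from nuclear DNA content measured by high-content imaging of Hoechst 33342-stained HepG2 cells following 24-hour treatment at ten concentrations up to 200 uM, with DMSO as baseline.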

Test [2] can be described thus: APR_HepG2_StressKinase_1hr: Apredica 1-hour HepG2 Assay for Stress Kinase (AID 2282906). The settings on record: HepG2 stress kinase (phospho-c-Jun) imaging, actives raise or lower the signal. The method, boiled down:
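HepG2 cells dosed 0.39-200 uM (0.5% DMSO) for 1 h, then formaldehyde-fixed. Stress kinase read by phospho-c-Jun immunofluorescence using high-content imaging; bidirectional fit vs DMSO.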

The nature of test [3]: APR_HepG2_NuclearSize_24hr: Apredica 24-hour HepG2 Assay for Nuclear Size (AID 2282907). Particulars: high-content imaging, actives raise or lower the signal. The method, boiled down:
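Compounds in DMSO (final 0.5%) were added to human HepG2 hepatoma cells at ten concentrations up to 200 uM for 24 hr. Fixed nuclei were stained with Hoechst 33342, and nuclear diameter was quantified from automated images.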

Test [4] is described as follows: APR_HepG2_CellLoss_24hr: Apredica 24-hour HepG2 Assay for Cell Loss (AID 2282908).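 For AC50: fit in both directions so a hit may be cell loss or gain.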 The settings on record: high-content imaging. The method, boiled down: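 Cell number is quantified by fluorescence imaging of Hoechst 33342-stained nuclei following dosing at 0.39–200 uM in 0.5% DMSO. Curves are fitted in both directions from the DMSO baseline.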
A short description of test [5]: APR_HepG2_MitoticArrest_24hr: Apredica 24-hour HepG2 Assay for Mitotic Arrest (AID 2282910). The settings on record: high-content imaging, actives raise or lower the signal. The method, boiled down:
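HepG2 human liver cells were exposed to compounds at 0.39–200 uM (10 concentrations, duplicate) in 0.5% v/v DMSO for 24 hr, then fixed and immunostained for phospho-histone H3 with Hoechst 33342. Mitotic arrest came from HCS fluorescent imaging, fitted bidirectionally against DMSO.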

Test [6] in a line: APR_HepG2_MitoMembPot_24hr: Apredica 24-hour HepG2 Assay for Mitochondrial Membrane Potential (AID 2282911). The settings on record: imaging, actives raise or lower the signal. The method, boiled down: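 HepG2 human liver cells were exposed 24 hr to compounds at 0.39–200 uM (final DMSO 0.5% v/v) in duplicate. MitoTracker Red CMXRos (250 nM, 30 min) was loaded before formaldehyde fixation; fluorescence was imaged by ArrayScan HCS and fitted bidirectionally versus DMSO.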

Test [7] can be described thus: APR_HepG2_MitoMass_24hr: Apredica 24-hour HepG2 Assay for Mitochondrial Mass (AID 2282912). Particulars: high-content imaging, actives raise or lower the signal. Put shortly: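 The liver line HepG2 was dosed in duplicate across a 0.39–200 uM series, with final DMSO held at 0.5% v/v, and harvested at 24 hr. High-content imaging measured mitochondrial dye staining.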

Test [8] is described as follows: APR_HepG2_p53Act_24hr: Apredica 24-hour HepG2 Assay for p53 Activation (AID 2282913).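 Note: p53 protein immunofluorescence averaged per cell in HepG2 with Hoechst nuclei.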 The settings on record: high-content imaging, actives raise or lower the signal. The method, boiled down:
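HepG2 cells exposed 24 hr to compounds at 0.39–200 uM (10 concentrations, duplicate), final DMSO 0.5% v/v. After formaldehyde fixation and Triton permeabilization, p53 was immunolabeled (sheep anti-p53, Cy5 secondary) with Hoechst 33342 nuclear counterstain, then imaged by high-content fluorescence microscopy.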

Test [9] can be described thus: APR_HepG2_CellCycleArrest_72hr: Apredica 72-hour HepG2 Assay for Cell Cycle Arrest (AID 2282914). Particulars: high-content imaging, actives raise or lower the signal. Put shortly: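 HepG2 cells were exposed to compounds at 0.39–200 uM (0.5% v/v DMSO final, duplicates) for 72 hr, fixed in 3.7% formaldehyde, permeabilized and stained with Hoechst 33342. Nuclear DNA content was quantified by high-content imaging; gain or loss of signal was fitted bidirectionally against DMSO.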

Test [10] is described as follows: APR_HepG2_P-H2AX_72hr: Apredica 72-hour HepG2 Assay for H2AX Phosphorylation (AID 2282916).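 Note: phospho-histone H2A.x immunostain intensity per cell marking DNA damage.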 Particulars: imaging, actives raise or lower the signal. The method, boiled down: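 Following 72 hr treatment with 0.39–200 uM compound, HepG2 cells were formaldehyde-fixed, permeabilized and stained for phospho-H2A.x; signal was measured by high-content imaging and fitted bidirectionally against DMSO controls.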

Test [11] in a line: APR_HepG2_MitoMembPot_72hr: Apredica 72-hour HepG2 Assay for Mitochondrial Membrane Potential (AID 2282917). Particulars: imaging, actives raise or lower the signal. The method, boiled down:
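HepG2 cells exposed 72 h to compounds at 0.39–200 uM (0.5% v/v DMSO, duplicates); MitoTracker Red CMXRos 250 nM loaded 30 min before 3.7% formaldehyde fixation, imaged by HCS fluorescence. Bidirectional fit versus DMSO.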

Test [12] is described as follows: APR_HepG2_MitoticArrest_72hr: Apredica 72-hour HepG2 Assay for Mitotic Arrest (AID 2282918). Particulars: high-content imaging, actives raise or lower the signal. Put shortly: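 HepG2 cells were exposed for 72 hr to compound at 0.39–200 uM (10 concentrations, duplicate) in 0.5% v/v DMSO, fixed in 3.7% formaldehyde, immunostained for phospho-histone H3 with Hoechst 33342 and imaged by high-content fluorescence; bidirectional fits versus DMSO.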

Test [13] is described as follows: APR_HepG2_MicrotubuleCSK_72hr: Apredica 72-hour HepG2 Assay for Microtubule CSK Stabilty (AID 2282919). The settings on record: HepG2 microtubule cytoskeleton, high-content imaging, actives raise or lower the signal. Put shortly: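 HepG2 human liver cells were dosed for 72 h at ten concentrations from 0.39 to 200 uM in duplicate (0.5% v/v DMSO final). Fixed, permeabilized cells were immunostained for alpha-tubulin (Cy5) with a Hoechst counterstain and imaged at 20x.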

A short description of test [14]: APR_HepG2_P-H2AX_24hr: Apredica 24-hour HepG2 Assay for H2AX Phosphorylation (AID 2282920). The settings on record: high-content imaging, actives raise or lower the signal. Put shortly: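 HepG2 human liver cells were exposed for 24 hr to compounds at 0.39–200 uM in duplicate, with 0.5% v/v DMSO final. Fixed cells were immunostained for phospho-histone H2A.x plus Hoechst 33342, imaged by HCS fluorescence, and fitted bidirectionally against DMSO.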

Test [15] in a line: APR_HepG2_StressKinase_72hr: Apredica 72-hour HepG2 Assay for Stress Kinase (AID 2282921). Particulars: HepG2 stress kinase (phospho-c-Jun) imaging, actives raise or lower the signal. Put shortly: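 Fluorescence intensity of Cy3-tagged anti-phospho-c-Jun antibody, quantified per cell from Hoechst-defined nuclei across six images per well, served as the read-out following 72 h exposure (0.39–200 uM, 0.5% v/v DMSO).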

The nature of test [16]: APR_HepG2_StressKinase_24hr: Apredica 24-hour HepG2 Assay for Stress Kinase (AID 2282922). Particulars: HepG2 stress kinase (phospho-c-Jun) imaging, actives raise or lower the signal. The method, boiled down: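 HepG2 cells exposed 24 hr to compound at 0.39–200 uM (10 concentrations, duplicate), 0.5% v/v DMSO final. Fixed in 3.7% formaldehyde, permeabilized with Triton X-100, immunolabeled for phospho-c-Jun with Hoechst 33342; HCS fluorescence imaging, bidirectional fit versus DMSO.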

Test [17] can be described thus: APR_HepG2_p53Act_72hr: Apredica 72-hour HepG2 Assay for p53 Activation (AID 2282923).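 Note: average cellular p53 protein immunofluorescence intensity in HepG2 cells.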 Particulars: high-content imaging, actives raise or lower the signal. The method, boiled down: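 HepG2 monolayers receive test compounds in duplicate at ten concentrations (0.39 through 200 uM) for 72 hr. They are then formaldehyde-fixed, antibody-labelled for p53, Hoechst-stained and imaged, with activity fitted bidirectionally versus DMSO.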

Test [18] is described as follows: APR_HepG2_MitoMass_72hr: Apredica 72-hour HepG2 Assay for Mitochondrial Mass (AID 2282924).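 Note: MitoTracker Red CMXRos stain intensity per cell imaged as mitochondrial mass.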 The settings on record: high-content imaging, actives raise or lower the signal. Put shortly:
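HepG2 cells were exposed for 72 hr to compounds at 0.39–200 uM (ten concentrations, duplicate, 0.5% v/v DMSO final). Live cells were stained with 250 nM MitoTracker Red CMXRos for 30 min, then fixed in 3.7% formaldehyde and imaged by HCS fluorescence.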

Test [19] in a line: APR_HepG2_CellLoss_72hr: Apredica 72-hour HepG2 Assay for Cell Loss (AID 2282915). Particulars: high-content imaging. The method, boiled down: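 HepG2 cells were exposed for 72 hr to compounds at 0.39–200 uM (ten concentrations, duplicate) in 0.5% v/v final DMSO. Nuclei were stained with Hoechst 33342 after 3.7% formaldehyde fixation, imaged at 20x, and counted; fits bidirectional versus DMSO.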

Test [20] can be described thus: APR_HepG2_MicrotubuleCSK_24hr: Apredica 24-hour HepG2 Assay for Microtubule CSK Stabilty (AID 2282909). Particulars: HepG2 microtubule cytoskeleton imaging, actives raise or lower the signal. The method, boiled down:
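Steps: dose HepG2 for 24 h (0.39–200 uM, 0.5% DMSO); fix 30 min in 3.7% formaldehyde at room temperature; permeabilize; stain alpha-tubulin 60 min; image microtubule cytoskeleton at 20x. Signal change fitted in both directions relative to DMSO.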

Structures are written as SMILES. Values joined by “and” are separate entries in the source; they are usually repeats but may differ in a detail not shown here. Equal values may be shown once. More than one record can exist for a structure, and the calls need not agree. Active and inactive are the calls of the source. Rule for the calls: active = hit-call score of the fitted dose curve at least 0.9, where 1 is the maximum; inactive = score below 0.9.

Turning to `C#CCOC(=O)[C@@H](C)Oc1ccc(Oc2ncc(Cl)cc2F)cc1`, the call in test [1], in test [2], in [3], in [4], in test [5] and in test [6] was inactive. The outcome in test [7], in [8], in [9], in [10], in test [11] and in test [12] was inactive. In addition, the compound was called inactive in test [13], in test [14], in test [15], in [16], in test [17] and in test [18].
With `CC(C)(C)[C@@H](O)[C@@H](Cc1ccc(Cl)cc1)n1cncn1`, the outcome in [1], in test [2], in test [3], in test [4], in [5] and in test [7] was inactive. Moreover, the compound was classed as inactive in test [8], in [9], in test [10], in test [12], in test [13] and in test [14]. The call in test [16], in [17] and in [18] was inactive. Besides, the AC50 in test [6] is 15.8 µM (active); in test [19] it was 33.4 µM (active).
Consider `CCOC(=O)[C@H](C)Oc1ccc(Oc2nc3ccc(Cl)cc3o2)cc1`, for which the compound was classed as inactive in [1], in test [2], in test [3], in test [4], in test [5] and in test [7]. Moreover, the outcome in [8], in test [9], in [10], in test [11], in test [12] and in test [13] was inactive. Further, the outcome in [14], in test [16], in test [17] and in [18] was inactive. In addition, the figures for the AC50 in test [6] and in test [19] were 96.7 µM (active) and 117 µM (active), respectively.
As to `S=C(S)NCCNC(=S)S.[Mn+2].[S-]C([S-])=NCCN=C([S-])[S-].[Zn+2]`, the AC50 is 50.8 µM (active) and 53.7 µM (active) in test [1]; 50.1 µM (active) [middle of 4 runs] in test [4]; 55.2 µM (active) and 107 µM (active) in test [5]; 53.5 µM (active) and 51.5 µM (active) in [9]; 50 µM (active) [middle of 6 runs] in [10]; 51.9 µM (active) [middle of 5 runs] in [12]. The AC50 was 50 µM (active) [middle of 7 runs] in test [14]; 40.9 µM (active) and 82.9 µM (active) in test [16]; 31.4 µM (active) and 52.5 µM (active) and 169 µM (active) in test [18]. The result in test [1], in [2], in test [3], in test [4], in test [5] and in [6] was inactive. Further, the compound was classed as inactive in [7], in test [9], in [10], in [12], in test [13] and in test [16]. Besides, the result in [18] was inactive.
Take `OB(O)O`: the compound was called inactive in test [1], in test [2], in [3], in test [4], in test [5] and in test [6]. Also, the compound was called inactive in test [7], in test [8], in test [9], in test [19], in test [10] and in test [11]. Moreover, the compound was called inactive in [12], in [13], in [14], in [16], in test [17] and in [18].
On to `Oc1ccc(C(c2ccc(O)cc2)C(Cl)(Cl)Cl)cc1`, for which the result in test [1], in [3], in [20], in [5], in test [6] and in test [7] was inactive. Moreover, the call in test [8], in test [9], in test [10], in test [13], in test [14] and in [16] was inactive. For the same compound, the outcome in test [17] and in [18] was inactive. Further, the AC50 in test [2] is 94.2 µM (active); in test [4], 135 µM (active); in test [19] it was 33.4 µM (active); in test [12], 85.6 µM (active).
